Results as given in publication PMC6602471.
Over roughly 1,300 sequences, “log fluorescence intensity” has its median near 8.9; the highest 2% begin near 13. Many of the other results were omitted from the sample, so the highest values are more common in it than they were.

molecular target: T1, ELK1 (Homo sapiens, UniProt P19419 1-428); test: custom PBM; custom protein-binding microarray; buffer, salt, pH and temperature not stated; high values mean tight binding; conditions: dsDNA, one strand shown
T1 sequence: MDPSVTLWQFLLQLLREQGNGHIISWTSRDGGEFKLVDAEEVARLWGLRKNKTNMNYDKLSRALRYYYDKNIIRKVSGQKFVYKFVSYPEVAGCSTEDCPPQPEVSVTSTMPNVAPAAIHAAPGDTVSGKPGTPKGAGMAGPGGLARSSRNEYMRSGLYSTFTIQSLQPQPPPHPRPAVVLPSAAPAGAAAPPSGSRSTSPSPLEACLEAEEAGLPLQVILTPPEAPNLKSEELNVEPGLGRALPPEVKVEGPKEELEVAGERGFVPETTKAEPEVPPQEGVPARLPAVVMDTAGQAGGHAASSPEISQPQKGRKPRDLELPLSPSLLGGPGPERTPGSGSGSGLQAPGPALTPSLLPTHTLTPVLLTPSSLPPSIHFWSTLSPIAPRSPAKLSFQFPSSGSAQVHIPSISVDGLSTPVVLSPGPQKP

Sequence | binding signal
CAGCAGAGGACTTCTTCCCTGAAGCAATTGATAACCGTCTTGATTCGCTTGACGCTGCTG | 8.97 log fluorescence intensity
GATTAATTTCCGCCCTTATTCGCACGTGCCATAACAGTCTTGATTCGCTTGACGCTGCTG | 12.5 log fluorescence intensity
CGGAAGTGTCGTAAACGACGGATATCCGGTTCTTCTGTCTTGATTCGCTTGACGCTGCTG | 12.7 log fluorescence intensity
GTGTATGGGATCCCATCCAACACACGTGTTAAAATGGTCTTGATTCGCTTGACGCTGCTG | 9.12 log fluorescence intensity
CTGGGACATGACCCAACTCTGCCACGTGGGTCGTTTGTCTTGATTCGCTTGACGCTGCTG | 8.96 log fluorescence intensity
CAGCATAGGACTCCTTCCCTGAAGCAATTGATAACCGTCTTGATTCGCTTGACGCTGCTG | 8.92 log fluorescence intensity
CGGAAGTGTCGTAAACGTCGGATATCCGGTTCTTCTGTCTTGATTCGCTTGACGCTGCTG | 12.4 log fluorescence intensity
GATTCATTTCTGCCCTTATTCGCACGTGCCATAACAGTCTTGATTCGCTTGACGCTGCTG | 8.97 log fluorescence intensity
CGGAAGTGTCGTAAACGTCGGATATCCGGTTCTCCTGTCTTGATTCGCTTGACGCTGCTG | 12.6 log fluorescence intensity
CGGAAGTGTAGTAAACGTCGGATATCCGGTTCTTCTGTCTTGATTCGCTTGACGCTGCTG | 12.1 log fluorescence intensity
CGGAAGTGTCGTAAACGTCGGTTATCCGGTTCTTCTGTCTTGATTCGCTTGACGCTGCTG | 10.1 log fluorescence intensity
TGTCGGGTAAGGGAATGTAGATCACGTGAATGATAAGTCTTGATTCGCTTGACGCTGCTG | 9.11 log fluorescence intensity
TAAGGGGAAGACGGTTGTGGTAGTTCCGGGTATTAAGTCTTGATTCGCTTGACGCTGCTG | 11.3 log fluorescence intensity
GCTGCTGGGGTGCATACCCCACCGGATGTGACCCCGGTCTTGATTCGCTTGACGCTGCTG | 9.94 log fluorescence intensity
CAGAAGTGTCGTAAACGTCGGATATCCGGTTCTTCTGTCTTGATTCGCTTGACGCTGCTG | 12.6 log fluorescence intensity
CGGAATTGTCGTAAACGTCGGATATCCGGTTCTTCTGTCTTGATTCGCTTGACGCTGCTG | 12.8 log fluorescence intensity
TCCGGCTACAAGCTCCACCCACTTCAGGCCTTGTAGGTCTTGATTCGCTTGACGCTGCTG | 8.93 log fluorescence intensity
GATGAATTTCTGCCCTTATTCGCACGTGCCATAACAGTCTTGATTCGCTTGACGCTGCTG | 8.9 log fluorescence intensity
TAAAGGGAAGATGGTTGTGGTAGTTCCGGGTATTAAGTCTTGATTCGCTTGACGCTGCTG | 10.9 log fluorescence intensity
CAGCATAGGACTTCTTCCCTGAAGCAATTGATAACTGTCTTGATTCGCTTGACGCTGCTG | 8.96 log fluorescence intensity
CGGAAGTGTCGGAAACGTCGGATATCCGGTTCTTCTGTCTTGATTCGCTTGACGCTGCTG | 13.5 log fluorescence intensity
GGAAAAAGGCCCAGGGTAACACAGGAAGTGGGCTTAGTCTTGATTCGCTTGACGCTGCTG | 9.55 log fluorescence intensity
CGGAAGTGACGTAAACGTCGGATATCCGGTTCTTCTGTCTTGATTCGCTTGACGCTGCTG | 12.3 log fluorescence intensity
TAAAGGGAAGACGGTTGTGGTAGTTCCGGGGATTAAGTCTTGATTCGCTTGACGCTGCTG | 10.9 log fluorescence intensity
CACAATTTGTACAGTAATGTAGCACGCGTAACTCCTGTCTTGATTCGCTTGACGCTGCTG | 8.91 log fluorescence intensity
CGGTAGTGTCGTAAACGTCGGATATCCGGTTCTTCTGTCTTGATTCGCTTGACGCTGCTG | 12.5 log fluorescence intensity
CGGAAGTGGCGTAAACGTCGGATATCCGGTTCTTCTGTCTTGATTCGCTTGACGCTGCTG | 12.1 log fluorescence intensity
